Screening results deposited in PubChem by several laboratories.
This is a sample that favours compounds with a hit; in the whole collection about 2.6% have one here.
NOD2-RIPK2 inh – inhibitors of human NOD2-RIPK2 interaction; O43353; CHO BLA complementation NOD2-RIPK2, CCF4 ratio; inhibition, % at 4.98 µM; 360,000 compounds, 0.38% hits; in the data active means inhibition above about 21%;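 further: 0% = vehicle only and 100% = reference blocker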
TLR4-MyD88 BLA – TLR4-MyD88 interaction inhibition in cells; O00206+Q99836; HeLa CL3-4 TLR4/MyD88 BLA complementation, FRET ratio; inhibition, % at 8.4 µM; 200,000 compounds, 0.18% hits; AID 861; in the data active means inhibition above about 25%;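 further: 0% = vehicle and 100% = reference inhibitor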
Target sequence (O00206 whole entry, looked up): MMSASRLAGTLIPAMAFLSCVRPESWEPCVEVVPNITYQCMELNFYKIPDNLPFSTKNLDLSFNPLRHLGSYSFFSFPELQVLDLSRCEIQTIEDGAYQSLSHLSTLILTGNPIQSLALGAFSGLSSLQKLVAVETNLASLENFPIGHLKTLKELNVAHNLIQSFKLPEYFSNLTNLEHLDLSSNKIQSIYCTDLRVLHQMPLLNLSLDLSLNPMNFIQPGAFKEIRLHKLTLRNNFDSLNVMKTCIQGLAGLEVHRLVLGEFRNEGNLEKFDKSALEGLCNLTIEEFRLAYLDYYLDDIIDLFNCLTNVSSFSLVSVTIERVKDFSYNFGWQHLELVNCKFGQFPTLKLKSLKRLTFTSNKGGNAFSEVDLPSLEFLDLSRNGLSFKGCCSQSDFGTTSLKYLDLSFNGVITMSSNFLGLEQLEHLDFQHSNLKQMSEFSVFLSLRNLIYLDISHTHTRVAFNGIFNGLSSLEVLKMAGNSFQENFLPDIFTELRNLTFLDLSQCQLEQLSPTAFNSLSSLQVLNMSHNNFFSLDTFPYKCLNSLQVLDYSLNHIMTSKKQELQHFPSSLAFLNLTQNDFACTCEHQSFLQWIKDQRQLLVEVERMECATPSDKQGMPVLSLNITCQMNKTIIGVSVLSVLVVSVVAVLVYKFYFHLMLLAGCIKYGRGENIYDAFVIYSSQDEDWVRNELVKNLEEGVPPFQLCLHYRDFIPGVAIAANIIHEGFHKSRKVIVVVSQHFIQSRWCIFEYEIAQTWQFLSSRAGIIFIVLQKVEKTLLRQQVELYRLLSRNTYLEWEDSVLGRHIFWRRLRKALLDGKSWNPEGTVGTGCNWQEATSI
Target sequence (Q99836 whole entry, looked up): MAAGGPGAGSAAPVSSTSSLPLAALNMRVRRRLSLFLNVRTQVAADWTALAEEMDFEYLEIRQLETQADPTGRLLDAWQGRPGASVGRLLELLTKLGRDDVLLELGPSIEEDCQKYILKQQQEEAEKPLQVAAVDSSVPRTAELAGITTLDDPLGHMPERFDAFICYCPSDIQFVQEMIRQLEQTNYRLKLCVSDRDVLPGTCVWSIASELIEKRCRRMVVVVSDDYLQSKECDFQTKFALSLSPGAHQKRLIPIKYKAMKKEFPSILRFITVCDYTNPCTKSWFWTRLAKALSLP
ABHD5 PLIN5 PPI – blocks binding of human ABHD5 to perilipin-5. Q00G26+Q8WTS1. Split G. princeps luciferase complementation, luminescence, 4 h. inhibition, % at 4 µM. 360,000 compounds, 0.78% hits;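 active means inhibition above the mean inhibition across every tested compound plus 3 SD, cut at about 22% in these data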;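 further: 0% = DMSO only wells and the 100% control is not disclosed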
PRMT1 FP inh – blocks human protein arginine methyltransferase 1. Q99873. recombinant PRMT1, activity-based probe fluorescence polarization. inhibition, % at 2.79 µM. 370,000 compounds, 1.3% hits. AID 652257;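 active means inhibition above about 21% made by adding two undisclosed values, limit read from the data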
Granule exo inh – lytic granule exocytosis inhibition; inhibition, % at 10 µM; 360,000 compounds, 0.66% hits; TALL-104 LAMP-1 surface exposure, flow cytometry; cells stimulated with thapsigargin and PMA;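 active means inhibition above about 55%, limit read from the data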
TLR9-MyD88 block – inhibitors of human TLR9-MyD88 binding; Q9NR96+Q99836; CHO BLA complementation TLR9-MyD88, CCF4 FRET ratio; inhibition, % at 4.98 µM; 340,000 compounds, 0.21% hits;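 active means inhibition above the mean over all tested compounds plus 3 SD, cut at about 21% in these data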;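 further: 0% = DMSO only wells and 100% = clavulanate BLA inhibitor control wells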
ABHD5 PLIN5 conf – ABHD5-PLIN5 interaction inhibition, confirmed. shares compounds with ABHD5 PLIN5 PPI. biochemical ABHD5-PLIN5 interaction, luminescence. inhibition, % at 4 µM. 2,200 compounds, 67% hits. AID 651612; in the data active means inhibition above about 23%;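 further: 0% = DMSO vehicle wells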
HNF4 counter – active in HNF4 split-luciferase counter-screen for ABHD5-PLIN5 inhibitors; shares compounds with ABHD5 PLIN5 PPI; HNF4 dimerization, luminescence, biochemical; inhibition, % at 4 µM; 2,200 compounds, 77% hits;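 active means mean inhibition across replicate wells exceeding the computed hit threshold, cut at about 13% in these data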;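 further: light from luciferase halves that rejoin when HNF4 fusion proteins dimerize; 0% = DMSO only wells and the 100% control is not given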
NOD2-RIPK2 conf – confirmation of human NOD2-RIPK2 interaction inhibitors. shares compounds with NOD2-RIPK2 inh. CHO cells, NOD2-RIPK2 BLA complementation, CCF4 FRET. inhibition, % at 4.98 µM. 1,200 compounds, 70% hits. AID 624370;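 active means mean inhibition across replicates above a set limit taken from the earlier primary screen, cut at about 21% in these data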;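 further: 0% = DMSO-only wells and the high end = clavulanate BLA-blocked wells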
NOD2 BLA counter – counter-screen for NOD2-RIPK2 interaction inhibitors: BLA reporter. CHO BLA reporter, CCF4 FRET ratio, counterscreen. inhibition, % at 4.98 µM. 1,200 compounds, 57% hits. shares compounds with NOD2-RIPK2 inh;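 active means mean inhibition above the low-control mean inhibition plus three low-control SD, cut at about 11% in these data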;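 further: 0% = DMSO only wells and 100% = clavulanate high control wells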
Exocytosis CP01 – blocks lytic granule exocytosis | shares compounds with Granule exo inh | TALL-104 cells, LAMP-1 externalization, flow cytometry; stimulated with PMA plus thapsigargin | inhibition, % at 10 µM | 1,500 compounds, 11% hits; in the data active means inhibition above about 60%;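 further: 0% = stimulated vehicle wells and 100% = unstimulated wells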
PRMT1 confirm – PRMT1 (human) inhibition, FP confirmation | 3,300 compounds, 42% hits | inhibition, % at 2.79 µM | shares compounds with PRMT1 FP inh | AID 687036 | recombinant His-PRMT1, activity-based probe fluorescence polarization;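 active means mean inhibition across replicates above the hit cutoff derived for the earlier primary screen, cut at about 22% in these data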
Starred values were filed as active, the others as inactive; x = no result given.

SMILES | NOD2-RIPK2 inh | TLR4-MyD88 BLA | ABHD5 PLIN5 PPI | PRMT1 FP inh | Granule exo inh | TLR9-MyD88 block | ABHD5 PLIN5 conf | HNF4 counter | PRMT1 confirm | others
Oc1ccc(N=Nc2ccccc2)o1 | -10 | x | 41* | 35* | 15 | -4 | 66* | 68* | 49*
Cc1ccc(N2CC(C(=O)OCC(=O)NNC(=O)c3ccccc3)CC2=O)cc1 (stereo not given) | -9 | x | 7 | -2 | 4 | -9 | x | x | x
CCCCNc1ccc2c(c1)OC[C@@H](Cc1ccccc1)NS2(=O)=O | x | x | x | 6 | x | x | x | x | x
C=CCN1C(=O)N/C(=C/c2ccc(C)o2)C1=O | -3 | -4 | 31* | 63* | 21 | -8 | 14 | 88* | 29*
CC(C)[C@H]1/C(=C/C2CC2)N2C(=O)C[C@H](c3ccccc3)N=C2N1C | x | x | x | 0 | x | x | x | x | x
O=C(O)c1ccccc1Nc1cc(Cl)c2nonc2c1[N+](=O)[O-] | -11 | x | 29* | 62* | -2 | -15 | 80* | 95* | 48*
Cc1ccc(Cn2cc(CN(C)S(=O)(=O)c3ccccc3Br)nn2)cc1 | x | x | x | 1 | x | x | x | x | x
NC(=O)COC(=O)C12CC3CC(CC(O)(C3)C1)C2 | -3 | -7 | 1 | -1 | 1 | -3 | x | x | x
Cc1cccc(NC(=O)CN2C(=O)N/C(=C/c3ccc(C)o3)C2=O)c1 | -6 | -8 | 61* | 65* | 85* | 2 | 35* | 99* | 50* | Exocytosis CP01=-12
CCOC(=O)c1c(-c2ccc(C)o2)csc1NC(=O)CSc1ncn[nH]1 | -7 | -9 | 44* | 33* | 2 | 7 | 12 | 52* | 14
O=C(c1ccc(Cl)cc1)N1CCC2CC1c1cc(-c3ccccc3)ccc12 (stereo not given) | -4 | x | -7 | 1 | -2 | -5 | x | x | x
CCOC(=O)Nc1ccc2c3c(cccc13)-c1ccccc1-2 | 34* | x | -7 | -6 | 2 | 16 | x | x | x | NOD2-RIPK2 conf=31*;NOD2 BLA counter=47*
Clc1nssc1=Nc1nncs1 | 27* | x | 73* | 97* | -4 | 8 | 64* | 101* | 92* | NOD2-RIPK2 conf=29*;NOD2 BLA counter=3
CCCCCCCCN1C(=O)N2Cc3cc(F)ccc3C2CS1(=O)=O (stereo not given) | x | x | x | 2 | x | x | x | x | x
O=C(CC(Nc1ccccc1Cl)C(=O)O)c1ccccc1 (stereo not given) | 7 | 0 | 83* | 31* | 32 | -4 | 29* | 97* | 6
Cc1ccc(C(O)C(=O)c2ccco2)cc1 (stereo not given) | 4 | x | 0 | 0 | -4 | -1 | x | x | x
CC(=O)Nc1ccc(CN2CCCCCC2)cc1 | 7 | x | 4 | 5 | -5 | 4 | x | x | x
Cn1cnc([N+](=O)[O-])c1S(=O)(=O)Oc1ccc(Cl)cc1 | 21* | x | 73* | 31* | 31 | 2 | 85* | 104* | 23* | NOD2-RIPK2 conf=47*;NOD2 BLA counter=-1
CC1CC(C)CN(C(=O)c2ccc(-c3ccc([N+](=O)[O-])cc3)o2)C1 (stereo not given) | 8 | x | 28* | 35* | 74* | 5 | 15 | 3 | 18 | Exocytosis CP01=-12
O=C1C=CC(=O)N1c1cccc(-c2ccccc2)c1 | 36* | x | 28* | 91* | 25 | 13 | 51* | 94* | 94* | NOD2-RIPK2 conf=90*;NOD2 BLA counter=29*
Cc1ccc(OCC(=O)N2CCCCC2C)c([N+](=O)[O-])n1 (stereo not given) | -7 | x | 5 | 2 | 5 | -1 | x | x | x
COc1ccc(C2=NN(C(=O)COC(=O)c3ccc(S(C)(=O)=O)c([N+](=O)[O-])c3)C(c3ccco3)C2)cc1 (stereo not given) | 10 | x | 29* | 41* | 33 | 17 | 51* | 90* | 0
Cc1cccc(NC(=O)CSc2nnc(-c3ccco3)c(-c3ccco3)n2)c1 | -2 | -1 | 26* | 42* | 0 | 9 | 90* | 67* | 52*
COc1ccc(C2c3ccc4ccccc4c3Oc3ncn(CCO)c(=N)c32)cc1 (stereo not given) | 12 | x | 8 | x | 52 | -11 | x | x | x
O=C(Cn1sc2ccccc2c1=O)Nc1ccc(Cl)cc1 | 21* | x | 62* | 90* | 51 | 5 | 83* | 118* | 90* | NOD2-RIPK2 conf=42*;NOD2 BLA counter=7
SMILES | NOD2-RIPK2 inh | TLR4-MyD88 BLA | ABHD5 PLIN5 PPI | PRMT1 FP inh | Granule exo inh | TLR9-MyD88 block | ABHD5 PLIN5 conf | HNF4 counter | PRMT1 confirm | others
COc1ccc(C(C(=O)NC(C)(C)C)n2c(=O)c(-c3ccco3)nc3ccccc32)cc1 (stereo not given) | 0 | x | 73* | 31* | 1 | x | 63* | 26* | 7
CN1c2ccc(-c3cccc(F)c3)cc2[C@H]2[C@H](CCN2S(=O)(=O)c2cccc(F)c2)[C@H]1CO | x | x | x | -2 | x | x | x | x | x
Fc1ccc(CN2CCN(c3ncnc4scc(-c5ccc(F)cc5)c34)CC2)cc1 | -11 | x | -4 | -2 | 5 | -2 | x | x | x
O=C(CC(Nc1cccc(Cl)c1Cl)C(=O)O)c1ccccc1 (stereo not given) | -3 | -2 | 85* | 29* | 0 | -5 | 15 | 73* | -2
COc1ccc(NC(=O)C(C2CC2)n2c(=O)c(-c3cc4ccccc4[nH]3)nc3ccccc32)cc1 (stereo not given) | 46* | x | -11 | 6 | -3 | x | x | x | x | NOD2-RIPK2 conf=40*;NOD2 BLA counter=67*
O=C(N[C@H](Cc1ccccc1)C(=O)O)[C@H]1O[C@@H](n2ccc(=O)[nH]c2=O)[C@H](O)[C@@H]1O | x | x | x | 1 | x | x | x | x | x
COc1cccc(NC(=O)CCC(=O)Nc2cccc(OC)c2)c1 | 7 | 4 | -4 | -1 | -6 | 10 | x | x | x
Cc1[nH]c2ccccc2c1C1=CC(=O)C=CC1=O | 45* | x | 49* | 96* | 2 | 16 | 46* | 80* | 93* | NOD2-RIPK2 conf=62*;NOD2 BLA counter=13*
Nc1c(C(=O)c2ccco2)oc2ccccc12 | x | 13 | x | -2 | x | x | x | x | x
